# A number with no mark means an inactive call. Results filed as inconclusive are left out. Entries that show only a call come without a potency. Calls of active or inactive are those of the source. Unless noted, calls come from the whole dose curve; as a rule, active = well fitted curve in either direction with a large enough effect (not every such curve was filed as active); inconclusive = small, poorly fitted or top-dose-only effect, or another doubt; inactive = flat fitted curve, though single readings scatter.
# What was measured:
# [1] = AP1 Signaling Pathway (AID 357); settings: ME-180 AP-1-bla reporter, EGF-induced, beta-lactamase ratio, 5 h; at 7.69 µM (top of the series) unless noted;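 note: ME-180 reporter cells stimulated with EGF at its EC50 level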
# Procedure, shortened: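 AP-1-bla ME-180 cells, Opti-MEM + 0.5% dialyzed FBS, plated overnight 37 °C. Cpd titration + EC50 EGF, 5 h 37 °C. CCF4 2.5 h RT; ex 405, em 460/530 ratio → %activity, AC50.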
# [2] = target: Cytochrome P450 1A2 (Homo sapiens) (UniProt P05177); test: p450-cyp1a2 (AID 410; calls by dose curve; note: potency is the fitted concentration of half-maximal effect)
# Chain of Cytochrome P450 1A2 (Homo sapiens) (P05177 whole entry, looked up): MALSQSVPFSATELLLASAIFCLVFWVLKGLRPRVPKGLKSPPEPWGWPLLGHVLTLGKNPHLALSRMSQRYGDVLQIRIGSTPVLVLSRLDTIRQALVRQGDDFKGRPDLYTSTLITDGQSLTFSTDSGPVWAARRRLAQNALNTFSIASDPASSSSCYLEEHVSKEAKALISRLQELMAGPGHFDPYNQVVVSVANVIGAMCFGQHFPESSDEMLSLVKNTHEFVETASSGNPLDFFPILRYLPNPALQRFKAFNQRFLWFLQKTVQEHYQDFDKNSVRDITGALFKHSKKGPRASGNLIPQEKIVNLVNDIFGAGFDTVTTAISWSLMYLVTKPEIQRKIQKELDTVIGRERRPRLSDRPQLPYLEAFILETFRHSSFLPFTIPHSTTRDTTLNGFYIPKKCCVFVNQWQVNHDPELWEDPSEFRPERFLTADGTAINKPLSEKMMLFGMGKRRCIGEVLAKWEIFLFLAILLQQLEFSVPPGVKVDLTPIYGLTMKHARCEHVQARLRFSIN
# Procedure, shortened: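 20nM CYP1A2, 100uM Luciferin-ME (=Km), 100mM KPO4; cpd 10 min RT; +NADPH regen, 60 min RT; stop/detect 20 min; luminescence. Normalized to furafylline 57 uM = full inhibition.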
# [3] = Stat Signaling Pathway (AID 446); settings: ME-180 SIE beta-lactamase reporter, IL-6 stimulated, 5 h; at 7.69 µM (top of the series) unless noted;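 note: ME-180 cervical cancer cells given 40 pM IL-6 alongside compound; SIE-controlled beta-lactamase reporter measured as 460/530 nm FRET emission ratio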
# Procedure, shortened: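 Compound effects on IL-6-induced STAT reporter activity were measured in ME-180 cells. After overnight culture, cells were co-treated with 40 pM IL-6 for 5 hrs before beta-lactamase substrate loading at room temperature.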
# [4] = target: Glucocorticoid receptor (Homo sapiens) (UniProt P04150); test: GR-GFP Redistribution (AID 450;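 active = compounds whose dose series gives a full or clear partial fitted curve of increased nuclear translocation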; note: potency is the fitted concentration of half-maximal effect); settings: U2OS GR-GFP nuclear translocation, laser cytometry, 2 h
# Chain of Glucocorticoid receptor (Homo sapiens) (P04150 whole entry, looked up, the tested form may be a part): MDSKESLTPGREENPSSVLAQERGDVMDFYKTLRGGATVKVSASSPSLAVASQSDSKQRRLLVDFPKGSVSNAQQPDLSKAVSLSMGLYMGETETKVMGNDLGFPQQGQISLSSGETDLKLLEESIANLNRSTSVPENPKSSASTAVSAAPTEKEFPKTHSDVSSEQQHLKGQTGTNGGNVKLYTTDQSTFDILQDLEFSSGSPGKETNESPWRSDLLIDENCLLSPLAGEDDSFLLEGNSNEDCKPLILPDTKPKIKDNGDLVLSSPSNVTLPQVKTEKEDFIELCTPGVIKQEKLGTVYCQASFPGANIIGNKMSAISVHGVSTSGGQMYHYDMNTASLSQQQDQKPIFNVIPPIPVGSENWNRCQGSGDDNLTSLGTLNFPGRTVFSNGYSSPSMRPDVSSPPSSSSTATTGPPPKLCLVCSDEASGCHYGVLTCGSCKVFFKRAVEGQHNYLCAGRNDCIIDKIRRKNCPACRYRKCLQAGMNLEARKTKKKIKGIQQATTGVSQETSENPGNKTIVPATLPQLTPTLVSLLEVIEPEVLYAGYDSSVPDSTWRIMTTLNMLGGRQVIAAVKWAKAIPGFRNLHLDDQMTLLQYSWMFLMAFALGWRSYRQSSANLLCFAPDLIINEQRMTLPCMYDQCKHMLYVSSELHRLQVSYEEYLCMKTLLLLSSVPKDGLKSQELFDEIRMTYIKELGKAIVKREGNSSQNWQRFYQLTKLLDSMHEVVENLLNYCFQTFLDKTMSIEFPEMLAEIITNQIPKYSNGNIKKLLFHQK
# [5] = target: Glucocorticoid receptor (Homo sapiens) (UniProt P04150); test: GR-EFC Redistribution (AID 451; calls by dose curve; note: potency is the fitted concentration of half-maximal effect); settings: CHO-K1 GR-EFC translocation, beta-gal luminescence, 2 h
# Procedure, shortened: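 CHO-K1 cells stably expressing nuclear-localized β-gal enzyme acceptor and GR fused C-terminally to the enzyme donor fragment; ligand-driven nuclear translocation restores β-gal by complementation. Compounds titrated up to 46 uM final, 2 h at 37 °C; luminescence read.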
# [6] = target: Mitogen-activated protein kinase 10 (Mus musculus) (UniProt Q61831); test: JNK3 AlphaScreen Assay (AID 530);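 note: kinase came from lysate of stimulated human HepG2 cells; signal reports phosphorylation of biotinylated GST-cJun 1-79 at Ser73 with 10 µM ATP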
# Procedure, shortened: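 Biotinylated GST-cJun(1-79) served as substrate for JNK3 in HepG2 lysates stimulated with IL-1beta and TNF-alpha. ATP was 10 uM final, pH 7.6. Ser73 phosphorylation was quantified by AlphaScreen (680 nm excitation).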
# [7] = target: 3',5'-cyclic-AMP phosphodiesterase 4B (Homo sapiens) (UniProt Q07343); test: qHTS Assay for Inhibitors of PDE-IV (AID 607; active = well fitted activation curve with a large enough effect in the main read-out, with a control signal flat, not every such curve was filed as active)
# Chain of 3',5'-cyclic-AMP phosphodiesterase 4B (Homo sapiens) (Q07343 whole entry, looked up): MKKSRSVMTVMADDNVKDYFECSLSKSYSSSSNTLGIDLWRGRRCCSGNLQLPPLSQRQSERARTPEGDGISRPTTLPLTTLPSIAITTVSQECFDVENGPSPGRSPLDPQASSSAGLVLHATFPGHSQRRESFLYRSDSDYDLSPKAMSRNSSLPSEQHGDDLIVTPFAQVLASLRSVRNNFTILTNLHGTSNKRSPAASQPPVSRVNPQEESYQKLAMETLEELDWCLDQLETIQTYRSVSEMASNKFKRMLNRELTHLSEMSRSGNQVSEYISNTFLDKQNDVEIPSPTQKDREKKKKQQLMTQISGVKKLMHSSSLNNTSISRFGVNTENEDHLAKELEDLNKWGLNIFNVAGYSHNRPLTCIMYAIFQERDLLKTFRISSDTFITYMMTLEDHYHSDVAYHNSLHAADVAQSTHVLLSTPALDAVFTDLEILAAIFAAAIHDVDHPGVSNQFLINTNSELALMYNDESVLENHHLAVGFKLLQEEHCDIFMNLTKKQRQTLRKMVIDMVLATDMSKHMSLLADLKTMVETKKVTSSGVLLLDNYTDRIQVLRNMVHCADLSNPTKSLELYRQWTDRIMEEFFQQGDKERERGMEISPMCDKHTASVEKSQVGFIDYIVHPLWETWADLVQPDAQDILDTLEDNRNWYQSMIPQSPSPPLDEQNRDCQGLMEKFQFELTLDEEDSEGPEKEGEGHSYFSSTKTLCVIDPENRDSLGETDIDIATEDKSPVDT
# Procedure, shortened: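 ACTOne HEK293 cells carry a modified cAMP-gated CNG channel and express endogenous PDE4; plated 1000 cells/well, compounds up to 22.9 uM final. Membrane-potential dye fluorescence (ex 535/em 590) was read; parental cells received 10 uM forskolin + 100 uM RO 20-1724.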
# [8] = NFAT Signaling Pathway (AID 444); settings: Jurkat NFAT-bla M1, carbachol, beta-lactamase ratio, 5 h; at 7.69 µM (top of the series) unless noted;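 note: carbachol stimulus at about its EC50 of 1 µM final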
# Procedure, shortened: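 Jurkat cells carrying an NFAT-driven β-lactamase reporter and co-transfected muscarinic M1 receptor were treated with compound plus carbachol (1 uM final, an EC50 level) for 5 h at 37 °C. CCF4 loading followed for 1 h at RT; 460/530 nm ratio gave %activity.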
# [9] = target: Cytochrome P450 2C19 (Homo sapiens) (UniProt P33261); test: qHTS Assay for Inhibitors and Substrates of Cytochrome P450 2C19 (AID 899; active = well fitted curve in the direction sought with a large enough effect; an effect the other way counts as inactive or inconclusive; note: nearly all actives have a fitted effect of over 60% in size)
# Chain of Cytochrome P450 2C19 (Homo sapiens) (P33261 whole entry, looked up): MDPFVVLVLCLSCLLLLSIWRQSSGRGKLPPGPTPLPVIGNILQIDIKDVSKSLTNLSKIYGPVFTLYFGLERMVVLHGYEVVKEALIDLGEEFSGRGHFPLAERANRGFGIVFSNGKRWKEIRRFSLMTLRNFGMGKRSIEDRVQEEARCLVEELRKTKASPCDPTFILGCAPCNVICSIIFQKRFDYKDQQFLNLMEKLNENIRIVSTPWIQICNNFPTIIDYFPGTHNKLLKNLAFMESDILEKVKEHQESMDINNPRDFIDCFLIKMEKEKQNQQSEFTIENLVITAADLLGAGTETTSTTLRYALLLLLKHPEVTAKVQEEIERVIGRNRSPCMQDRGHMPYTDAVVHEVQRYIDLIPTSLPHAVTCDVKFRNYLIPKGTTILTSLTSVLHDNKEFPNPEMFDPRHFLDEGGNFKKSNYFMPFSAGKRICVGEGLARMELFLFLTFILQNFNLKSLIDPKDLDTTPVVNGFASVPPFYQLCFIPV
# Procedure, shortened: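 In 50mM KPO4, the reaction held 5nM enzyme and KM-level (10uM) Luciferin-H EGE; it ran 60 min at 37C after NADPH regeneration and a 10 min compound preincubation. Luminescence values were scaled to 57uM ketoconazole as complete inhibition.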
# [10] = target: Guanine nucleotide-binding protein G(i) subunit alpha-1 (Homo sapiens) (UniProt P63096); test: qHTS Assay for Inhibitors of RGS12 GoLoco Motif Activity (Green Fluorophore) (AID 879; active = well fitted curve in the direction sought with a large enough effect; an effect the other way counts as inactive or inconclusive;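 note: negative values mean loss of peptide binding seen as reduced polarization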)
# Chain of Guanine nucleotide-binding protein G(i) subunit alpha-1 (Homo sapiens) (P63096 whole entry, looked up): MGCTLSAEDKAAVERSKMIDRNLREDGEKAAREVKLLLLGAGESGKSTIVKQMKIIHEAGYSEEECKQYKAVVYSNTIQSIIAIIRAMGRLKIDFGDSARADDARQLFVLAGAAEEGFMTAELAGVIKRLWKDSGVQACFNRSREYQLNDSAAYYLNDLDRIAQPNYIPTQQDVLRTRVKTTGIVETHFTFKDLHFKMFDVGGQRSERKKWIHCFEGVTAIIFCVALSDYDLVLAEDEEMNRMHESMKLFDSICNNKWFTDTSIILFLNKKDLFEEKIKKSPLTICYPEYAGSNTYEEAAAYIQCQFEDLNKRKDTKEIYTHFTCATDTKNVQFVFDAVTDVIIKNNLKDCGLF
# Procedure, shortened: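 A drop in FITC polarization marked displacement of the FITC-tagged RGS12 GoLoco peptide (10 nM) from Gαi1 (50 nM). Compounds were incubated 10 min at room temperature in Tris pH 7.5 buffer containing 150 mM NaCl, 0.1 mM GDP and 0.05% NP40; unlabeled peptide titration served as control.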
# [11] = qHTS Assay for Identification of Small Molecule Antagonists for NFkB Signaling Pathway (AID 895; active = well fitted inhibition curve with a large enough effect in the signal ratio, with a control signal flat, not every such curve was filed as active; the % refers to the signal ratio)
# Procedure, shortened: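 NFkB-bla ME-180 cervical carcinoma cells with beta-lactamase reporter under NFkB response element; compounds added, then TNF alpha at 10 pM final (EC50), 5 h at 37 C. LiveBLAzer substrate 2 h, room temperature; emission 460/530 nm at 405 nm excitation.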
# [12] = qHTS Assay for Identification of Small Molecule Agonists for Hypoxia Response Element Signaling Pathway (AID 914; active = well fitted activation curve with a large enough effect in the signal ratio, with a control signal flat, not every such curve was filed as active; the % refers to the signal ratio); settings: ME-180 (cervical carcinoma) HRE-bla reporter, beta-lactamase ratio, CoCl2, 17 h; activation: stronger effect = higher value
# Procedure, shortened: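 HRE-bla ME-180 cells with beta-lactamase reporter under hypoxia response element, compounds with EC50 CoCl2 for 17 hours at 37 C. CCF4 substrate, 460nm/530nm emission ratio gave %Activity; AC50 from titration series.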
# [13] = target: Muscarinic acetylcholine receptor M1 (Rattus norvegicus) (UniProt P08482); test: qHTS Assay for Antagonists of Acetylcholine Muscarinic M1 Receptor: Kinetic Measurement of Intracellular Calcium Response (AID 943; active = well fitted curve in the direction sought with a large enough effect; an effect the other way counts as inactive or inconclusive;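 note: Fluo-4 calcium signal as peak divided by basal fluorescence over 4 min; nearly all actives have a fitted effect of over 75% in size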)
# Chain of Muscarinic acetylcholine receptor M1 (Rattus norvegicus) (P08482 whole entry, looked up): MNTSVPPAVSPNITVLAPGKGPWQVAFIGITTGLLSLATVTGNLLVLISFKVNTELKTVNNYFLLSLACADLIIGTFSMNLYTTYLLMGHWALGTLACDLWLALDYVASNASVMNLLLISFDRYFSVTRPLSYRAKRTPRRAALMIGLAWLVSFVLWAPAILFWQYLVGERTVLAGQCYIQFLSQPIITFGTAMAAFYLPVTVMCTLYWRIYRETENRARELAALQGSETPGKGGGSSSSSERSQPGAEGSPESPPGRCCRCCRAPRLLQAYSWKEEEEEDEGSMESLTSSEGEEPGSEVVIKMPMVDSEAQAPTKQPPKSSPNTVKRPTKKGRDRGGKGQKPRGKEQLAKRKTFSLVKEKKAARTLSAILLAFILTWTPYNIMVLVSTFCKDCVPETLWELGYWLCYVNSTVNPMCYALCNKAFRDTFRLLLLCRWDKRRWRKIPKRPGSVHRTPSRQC
# Procedure, shortened: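 Read-out: peak over basal Fluo-4 fluorescence, kinetic at 1 Hz for 4 min after EC80 carbachol (100 nM final). Rat M1-CHO cells, dye loaded 1 h at 37C, compound added 10 min before agonist.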
# [14] = target: Muscarinic acetylcholine receptor M1 (Rattus norvegicus) (UniProt P08482); test: qHTS Assay for Antagonists of Acetylcholine Muscarinic M1 Receptor: Measurement of IP-One Response (AID 944; active = well fitted curve in the direction sought with a large enough effect; an effect the other way counts as inactive or inconclusive; note: nearly all actives have a fitted effect of over 75% in size)
# Procedure, shortened: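 Read-out: HTRF competition between d2-IP1 and Eu-cryptate anti-IP1 antibody, emission 620 and 665 nm. Stimulus was carbachol, EC80 (200 nM), for 30 min in M1-CHO cells (rat receptor), after 10 min compound pre-treatment.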
# [15] = target: Pyruvate kinase PKM (Homo sapiens) (UniProt P14618); test: qHTS Assay for Activators of Human Muscle Pyruvate Kinase (AID 954; active = well fitted curve in the direction sought with a large enough effect, not every such curve was filed as active)
# Chain of Pyruvate kinase PKM (Homo sapiens) (P14618 whole entry, looked up): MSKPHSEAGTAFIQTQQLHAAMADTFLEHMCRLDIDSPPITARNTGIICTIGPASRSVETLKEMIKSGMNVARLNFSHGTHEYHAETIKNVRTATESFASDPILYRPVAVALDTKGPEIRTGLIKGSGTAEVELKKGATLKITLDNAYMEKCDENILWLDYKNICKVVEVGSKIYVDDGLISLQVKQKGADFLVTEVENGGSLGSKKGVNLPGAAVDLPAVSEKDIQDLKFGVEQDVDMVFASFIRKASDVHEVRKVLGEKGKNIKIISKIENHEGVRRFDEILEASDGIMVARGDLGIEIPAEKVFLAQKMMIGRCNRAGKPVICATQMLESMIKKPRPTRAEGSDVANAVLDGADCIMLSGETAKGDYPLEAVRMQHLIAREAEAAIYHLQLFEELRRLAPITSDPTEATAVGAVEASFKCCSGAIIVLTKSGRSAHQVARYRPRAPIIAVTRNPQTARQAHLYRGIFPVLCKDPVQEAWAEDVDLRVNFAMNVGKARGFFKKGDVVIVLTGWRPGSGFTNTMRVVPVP
# Procedure, shortened: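 A coupled luminescent readout tracked ATP made from ADP by purified PKM2. Final conditions included 0.1 nM enzyme, PEP and ADP at 0.5 and 0.1 mM, pH 7.2 imidazole buffer with BSA, and a one-hour room-temperature reaction.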
# [16] = target: Alpha-galactosidase A (Homo sapiens) (UniProt P06280); test: Counterscreen for Glucocerebrosidase Inhibitors: qHTS Assay for Human alpha-Galactosidase at pH 4.5 (AID 992; active = well fitted curve in the direction sought with a large enough effect; an effect the other way counts as inactive or inconclusive)
# Chain of Alpha-galactosidase A (Homo sapiens) (P06280 whole entry, looked up): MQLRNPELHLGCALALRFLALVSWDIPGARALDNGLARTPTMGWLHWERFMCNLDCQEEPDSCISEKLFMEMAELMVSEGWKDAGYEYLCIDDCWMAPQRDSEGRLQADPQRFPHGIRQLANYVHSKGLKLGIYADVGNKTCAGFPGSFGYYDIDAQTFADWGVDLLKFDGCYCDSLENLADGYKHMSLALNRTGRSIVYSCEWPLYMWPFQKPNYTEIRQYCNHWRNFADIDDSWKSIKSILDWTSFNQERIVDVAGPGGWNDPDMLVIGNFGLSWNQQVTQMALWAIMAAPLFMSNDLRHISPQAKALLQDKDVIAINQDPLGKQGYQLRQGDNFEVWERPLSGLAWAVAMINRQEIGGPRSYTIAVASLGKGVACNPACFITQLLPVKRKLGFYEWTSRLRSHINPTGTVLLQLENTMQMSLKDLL
# Procedure, shortened: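 Citrate buffer pH 4.5, Tween-20 0.005%. Enzyme 2 nM, substrate 80 uM, 20 min RT. Stop pH 10. Fluorescence Ex 365/Em 440. AC50 by Hill fit.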
# [17] = target: alpha-glucosidase (Oryza sativa, rice) (UniProt Q653V4); test: Counterscreen for Glucocerebrosidase Inhibitors: qHTS Assay for Rice alpha-Glucosidase at pH 5.0 (AID 997; active = well fitted curve in the direction sought with a large enough effect; an effect the other way counts as inactive or inconclusive)
# Procedure, shortened: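 Endpoint fluorogenic assay at pH 5.0: compounds (0.7 nM to 77 uM) titrated against 4 nM rice enzyme and 400 uM 4-MU-alpha-glucoside for 20 min at room temperature; NaOH/glycine stop, read ex 365/em 440 nm, Hill-fitted AC50.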
# [18] = target: Cytochrome P450 2C9 (Homo sapiens) (UniProt P11712); test: qHTS Assay for Inhibitors and Substrates of Cytochrome P450 2C9 (AID 883; active = well fitted curve in the direction sought with a large enough effect; an effect the other way counts as inactive or inconclusive; note: nearly all actives have a fitted effect of over 60% in size)
# Procedure, shortened: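 CYP2C9 deoxyluciferin hydroxylation, 37C, 60 min with NADPH regeneration; 10nM enzyme, 100uM Luciferin-H (KM). Glo detection reagent stopped reaction; luminescence normalized to sulphaphenazole (57uM) full inhibition.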
# [19] = qHTS Assay for Identification of Small Molecule Agonists for Thrombopoietin (TPO) Signaling Pathway (AID 917; active = well fitted curve in the direction sought with a large enough effect; an effect the other way counts as inactive or inconclusive)
# Procedure, shortened: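 Quantitative HTS for pathway activators: compounds were pin-transferred onto IL-3-starved Ba/F3 cells expressing human TPO receptor, TPO was added at its EC50 (26 pM final), and after 24 hrs at 37 C reporter luciferase was measured.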
# [20] = target: Pyruvate kinase (Leishmania mexicana) (UniProt Q27686); test: qHTS Validation Assay for Inhibitors of Leishmania Mexicana Pyruvate Kinase (AID 945; active = well fitted curve in the direction sought with a large enough effect; an effect the other way counts as inactive or inconclusive)
# Chain of Pyruvate kinase (Leishmania mexicana) (Q27686 2-499 E452W): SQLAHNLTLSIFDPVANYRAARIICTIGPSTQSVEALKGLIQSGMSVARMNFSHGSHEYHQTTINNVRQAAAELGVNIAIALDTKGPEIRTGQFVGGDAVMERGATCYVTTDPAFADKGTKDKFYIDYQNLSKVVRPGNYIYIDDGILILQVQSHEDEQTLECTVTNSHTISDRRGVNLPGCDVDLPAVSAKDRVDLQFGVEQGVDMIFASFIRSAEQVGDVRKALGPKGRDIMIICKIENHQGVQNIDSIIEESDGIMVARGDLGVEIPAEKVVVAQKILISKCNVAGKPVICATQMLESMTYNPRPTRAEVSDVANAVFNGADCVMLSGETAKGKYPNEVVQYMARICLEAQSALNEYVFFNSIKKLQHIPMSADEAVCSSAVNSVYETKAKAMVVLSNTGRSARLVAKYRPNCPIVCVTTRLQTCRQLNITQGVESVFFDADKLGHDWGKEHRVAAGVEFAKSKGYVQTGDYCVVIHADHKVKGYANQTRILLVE
# Procedure, shortened: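 Eight-point qHTS titrations in triplicate, data normalized to DMSO neutral control. Reaction: 0.2 nM LmPYK E451W mutant, 0.5 mM PEP, 0.1 mM ADP, 7 mM MgCl2, pH 7.2, one hour at room temperature; luminescent ATP detection.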
compound,measurement,setting,value
O=C(Nc1ccc2c(c1)Cc1ccccc1-2)[C@@H]1[C@H](C(=O)O)[C@]2(Cl)C(Cl)=C(Cl)[C@@]1(Cl)C2(Cl)Cl,"activity change, negative = inhibition",[1],9.85%
same,Potency,[2],3.16 µM (active)
same,"activity, negative = inhibition",[3],4.65%
same,Potency,[4],> 46 µM
same,Potency,[5],> 9.22 µM
same,Potency,[6],inactive
same,Potency,[7],inactive
C[N+]1(CCC[N+]2(C)C[C@H]3[C@H](C2)[C@H]2C=C[C@@H]3CC2)CCOCC1 (stereo partly specified),"activity change, negative = inhibition",[1],0.978%
same,Potency,[2],inactive
same,"activity change, negative = inhibition",[8],1.42%
same,Potency,[4],> 46 µM
same,Potency,[6],inactive
same,Potency,[7],inactive
CC[N+](C)(CC)CCN1C(=O)c2ccccc2S1(=O)=O,"activity change, negative = inhibition",[1],7.73%
same,Potency,[2],inactive
same,"activity change, negative = inhibition",[8],6.78%
same,Potency,[4],> 46 µM
same,Potency,[5],> 9.22 µM
same,Potency,[6],inactive
same,Potency,[7],inactive
same,Potency,[9],inactive
OC[C@@H]1O[C@@H](n2cnc3c(NC4CCCCC4)ncnc32)[C@@H](O)[C@H]1O,"activity change, negative = inhibition",[1],-12.8% [at 38 µM]
same,Potency,[2],inactive
same,"activity change, negative = inhibition",[8],1.85% [at 38 µM]
same,Potency,[4],> 46 µM
same,Potency,[5],> 46 µM
same,Potency,[7],inactive
same,outcome,[10],inactive
same,Potency,[11],inactive
same,activation,[12],-22.9%
same,Potency,[13],inactive
same,Potency,[14],inactive
same,outcome,[15],inactive
same,outcome,[16],inactive
same,Potency,[17],inactive
CCCCCCCCCCCCC/C=C\[C@H](O)[C@H](N)CO,"activity change, negative = inhibition",[1],27.4% [at 38 µM]
same,Potency,[2],31.6 µM (active)
same,"activity change, negative = inhibition",[8],1.11% [at 38 µM]
same,Potency,[5],> 46 µM
same,Potency,[7],inactive
same,Potency,[18],inactive
same,Potency,[9],inactive
C#C[C@@]1(O)CC[C@H]2[C@H]3CCC4=Cc5oncc5C[C@]4(C)[C@@H]3CC[C@@]21C,"activity change, negative = inhibition",[1],-22.8% [at 38 µM]
same,Potency,[2],12.6 µM (active)
same,"activity, negative = inhibition",[3],6.25% [at 38 µM]
same,Potency,[4],> 46 µM
same,Potency,[5],> 46 µM
same,Potency,[6],inactive
Cc1ccc(C(=O)O[C@@H](C(=O)O)[C@@H](OC(=O)c2ccc(C)cc2)C(=O)O)cc1 (tested in a mixture with another compound),"activity change, negative = inhibition",[1],-1.5% [at 38 µM]
same,Potency,[2],inactive
same,"activity change, negative = inhibition",[8],0.143% [at 38 µM]
same,"activity, negative = inhibition",[3],0.98% [at 38 µM]
same,Potency,[7],inactive
same,outcome,[10],inactive
same,outcome,[19],inactive
same,Potency,[14],inactive
same,outcome,[20],inactive
same,outcome,[16],inactive
same,Potency,[17],inactive
CNC(=O)[C@@H]1O[C@@H](n2cnc3c(N)ncnc32)[C@@H](O)[C@H]1O,"activity change, negative = inhibition",[1],-10.7% [at 38 µM]
same,Potency,[2],inactive
same,"activity change, negative = inhibition",[8],6.42% [at 38 µM]
same,Potency,[4],> 46 µM
same,Potency,[5],> 46 µM
same,Potency,[6],inactive
same,outcome,[19],inactive
same,Potency,[13],inactive
same,outcome,[20],inactive
same,outcome,[15],inactive
same,outcome,[16],inactive
same,Potency,[17],inactive
